Among all 420,000 compounds or so, about 64,000 (15%) were called active. Roughly 27% stayed inconclusive and do not appear here. Calls come from the whole dose curve; as a rule, active = well fitted inhibition curve with a large enough effect; inconclusive = small, poorly fitted or top-dose-only effect; inactive = flat fitted curve, though single readings scatter. These entries were drawn from the full list. Peptide text beside a SMILES is read from it.
% is set by controls: 0 for no effect and ±100 for the full control effect; potency is the fitted concentration of half-maximal effect.

The assay in a line: qHTS for Inhibitors of human tyrosyl-DNA phosphodiesterase 1 (TDP1): qHTS in cells in absence of CPT. Note: nearly all actives have a fitted effect of over 55% in size. The following applies: DT40 Tdp1-/- hTDP1 cells, no CPT, ATP luminescence, 48 h; activity change, negative = growth inhibition: at 46.2 µM (top of the series). In a few lines: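 Stably hTDP1-transfected Tdp1-null chicken DT40 cells were treated with library compounds minus camptothecin and grown for at least 48 hr at 37 °C, after which cellular ATP was quantified by luminescence.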
A general note: qHTS replaces the single test concentration by a dilution series.
In the case of `O=S(=O)(c1cccc(-c2cn3ccccc3n2)c1)N1CCCC1`, the “activity change, negative = growth inhibition” value was -13.3% (inactive). For the molecule `COc1cccc(/C=C/C(=O)OCC(=O)N2CCCc3ccccc32)c1`, the “activity change, negative = growth inhibition” value is 1.84% (inactive).

In the case of `C=CCC(NC(=O)Cc1ccccc1)C(=O)NCCC` (centres undefined), the “activity change, negative = growth inhibition” value is -4.55% (inactive). On to `O=C(c1cc(-c2ccc(O)cc2)on1)N1CCOCC1`, for which the “activity change, negative = growth inhibition” value was -0.712% (inactive).

As to `Cc1ccc(C(=O)NN(CCC#N)C2=NS(=O)(=O)c3ccccc32)cc1`, the “activity change, negative = growth inhibition” value is -5.12% (inactive).

`COCCNc1nc(-n2nc(C)cc2C)nc2sc3c(c12)CCCC3`: the Potency was 5.17 µM (active). In the case of `COc1ccc(NS(=O)(=O)c2cccc3nsnc23)cc1Cl`, the “activity change, negative = growth inhibition” value was -1.64% (inactive). Take `Cc1ccc(OC(=O)CSc2nnc(-c3cccs3)o2)cc1`: the “activity change, negative = growth inhibition” value was 2.81% (inactive). `CCOC(=O)c1sc2nc(C)nc(SCC(N)=O)c2c1C`: the “activity change, negative = growth inhibition” value was 2.57% (inactive).

Regarding `O=C(NCCc1ccccc1)c1ccc(NC2=NC3CS(=O)(=O)CC3S2)cc1` (centres undefined), the “activity change, negative = growth inhibition” value was -3.78% (inactive). On the same count and under the same terms, then `COC(=O)C1C(=O)CC(C)(O)C(C(=O)OC)C1c1ccc2c(c1)OCO2` (centres undefined), with -0.751% (inactive). Still for that read-out and setting: then `COC(=O)[C@H](Cc1ccccc1)NC(=O)N1CC(C)OC(C)C1` (some centres undefined), with 12% (inactive); and `Cc1nnsc1C(=O)N/N=C/c1cccc(C(F)(F)F)c1`, with -5.29% (inactive); and `Cc1ccc(N)cc1-n1c(C)ccc1C`, with -17.2% (inactive). With `O=C(N/N=C/c1cc2c(cc1Br)OCO2)C1COc2ccccc2O1` (centres undefined), the “activity change, negative = growth inhibition” value is -18.1% (inactive).

Consider `COC(=O)C(C(=O)Nc1cccc(Cl)c1C)C1CCCC1` (centres undefined), for which the “activity change, negative = growth inhibition” value was -25.4% (inactive). As to `CC(C)[C@H](NC(=O)N1c2ccccc2NC(=O)[C@@H]1C(C)C)C(=O)N[C@H](C(=O)O)c1ccccc1`, the “activity change, negative = growth inhibition” value was 5.29% (inactive). With `CC(C)(C)c1ccc(C(=O)NCCn2c(N)c(C#N)c3nc4ccccc4nc32)cc1`, the Potency is 29.1 µM (active). Take `O=C(Cn1nnc(-c2ccccc2)n1)NCc1ccc2c(c1)OCO2`: the “activity change, negative = growth inhibition” value was -21.4% (inactive). For the molecule `Cc1cccc(NC(=S)Nc2ccc(Br)cc2)c1`, the Potency is 16.4 µM (active). As to `Cc1noc(C)c1C(=O)OCC(=O)N1CCN(S(=O)(=O)c2ccc3ccccc3c2)CC1`, the “activity change, negative = growth inhibition” value is -11.1% (inactive). On the same count and under the same terms, as for `CCS(=O)(=O)Nc1cc(C(=O)N2C[C@@H](C)O[C@@H](C)C2)c2c(c1)nc(-c1ccccc1)n2C`, the figure is -3.48% (inactive); as for `Cc1ccc(C(c2sc3nc(C)nn3c2O)N2CCN(c3ccc(F)cc3)CC2)cc1` (centres undefined), -20.8% (inactive). `COc1ccc(C2=NS(=O)(=O)N(C)C(C(=O)NC(C)c3ccccc3)=C2)cc1` (centres undefined): the “activity change, negative = growth inhibition” value is -30.1% (inactive).

On to `O=C(O)c1ccc2c3c(cccc13)C(=O)N(OS(=O)(=O)c1ccccc1)C2=O`, for which the “activity change, negative = growth inhibition” value is 7.65% (inactive). `CC1(C)Cc2c(cnn2-c2cccc(F)c2)C(NC(=O)c2cc[n+]([O-])cc2)C1` (centres undefined): the “activity change, negative = growth inhibition” value is -4.77% (inactive). With `Nc1nc(NCC(=O)O)nc(N2CCCCCC2)c1[N+](=O)[O-]`, the “activity change, negative = growth inhibition” value is -0.0334% (inactive).

For `NC(=O)CSc1nc2c(oc3ccccc32)c(=O)n1Cc1ccccc1`, the “activity change, negative = growth inhibition” value is -16.9% (inactive).

Consider `COCCNc1nc(N)c([N+](=O)[O-])c(NCCO)n1`, for which the “activity change, negative = growth inhibition” value is -9.94% (inactive). As to `CC[C@H](C)CCCCC(=O)N[C@@H](CCN)C(=O)N[C@H](C(=O)N[C@@H](CCN)C(=O)N[C@H]1CCNC(=O)[C@H]([C@@H](C)O)NC(=O)[C@H](CCN)NC(=O)[C@H](CCN)NC(=O)[C@H](CC(C)C)NC(=O)[C@@H](CC(C)C)NC(=O)[C@H](CCN)NC1=O)[C@@H](C)O` (HELM PEPTIDE1{[CC[C@H](C)CCCCC(=O)[*:2]].[Dab].T.[Dab].[Dab].[Dab].[dL].L.[Dab].[Dab].T}$PEPTIDE1,PEPTIDE1,5:R3-11:R2$$$V2.0), the “activity change, negative = growth inhibition” value was -2.38% (inactive).

Take `COc1ccccc1Nc1nnc(SC(C)C(=O)NC2CC2)s1` (centres undefined): the “activity change, negative = growth inhibition” value is 7.34% (inactive).

With `CC(CO)N1CCS(=O)(=O)CC1` (centres undefined), the “activity change, negative = growth inhibition” value was -14% (inactive). On to `CN1CCC[C@@H]1CCO[C@](C)(c1ccccc1)c1ccc(Cl)cc1`, for which the Potency is 26.6 µM (active). `CC(C)n1c(NCc2c[nH]c3ccccc23)nc2ccccc21`: the Potency is 13 µM (active).

Take `Cc1ccc(OCc2n[nH]c(=S)n2-c2ccccc2)cc1`: the “activity change, negative = growth inhibition” value was -14.7% (inactive). For the molecule `CN(CCC(=O)Nc1cc(S(=O)(=O)N(C)C)ccc1Cl)CC(=O)Nc1ccc(F)cc1`, the “activity change, negative = growth inhibition” value was -29.5% (inactive).

`CCn1c(SCC(=O)NNC(=O)c2ccc(OC)cc2)nnc1C(C)C`: the Potency is 20.6 µM (active). As to `COc1cc2ccccc2cc1C(=O)Nc1ccc(NC(=O)c2cccs2)cc1`, the Potency is 20.6 µM (active). On to `Cc1ncc2c(c1CNS(=O)(=O)N(C)C)CCN(C(=O)c1ccccc1F)C2`, for which the “activity change, negative = growth inhibition” value is -14.2% (inactive). As to `O=C(Nc1cccc(F)c1)c1cc(-c2ccco2)nc2ccccc12`, the “activity change, negative = growth inhibition” value is -5.25% (inactive). With `CCCCCC1CC(COc2ccccc2)OC1=O` (centres undefined), the “activity change, negative = growth inhibition” value is 0.957% (inactive).

For `CN1C(=O)c2ccccc2Sc2ccc(NC(=O)Cc3ccc(Cl)cc3)cc21`, the Potency is 16.4 µM (active). Consider `CCOC(=O)Cn1nnnc1C`, for which the “activity change, negative = growth inhibition” value was -9.63% (inactive). On to `Cn1c(=O)c2c(nc(NCCc3ccccc3)n2Cc2ccccc2)n(C)c1=O`, for which the Potency was 4.11 µM (active).

Turning to `O=C(O)CC(CC(=O)N1CCOCC1)c1ccccc1` (centres undefined), the “activity change, negative = growth inhibition” value was -6.6% (inactive).

In the case of `CCC(C)NC(=O)C1c2ccccc2C(=O)N1Cc1ccccc1` (centres undefined), the “activity change, negative = growth inhibition” value is 14.2% (inactive).

For the molecule `O=Cc1cn(CCOc2ccc(F)cc2)c2ccccc12`, the Potency was 11.6 µM (active). For the molecule `O=C(CNC(=O)c1cccnc1)N/N=C/c1cc(Br)c(O)c(Br)c1`, the “activity change, negative = growth inhibition” value is -14.5% (inactive). Take `CCOC(=O)C1CCCN(C(=O)c2ccc(C)c(F)c2)CC1` (centres undefined): the “activity change, negative = growth inhibition” value was -10.2% (inactive).

Values taken from PubChem BioAssay AID686978 (National Center for Advancing Translational Sciences (NCATS), 2013).
